In PubChem BioAssay one finds composite z-score and z-score data, which are given here for 13 molecules.

For test [1], the system named is Human papillomavirus type 1a protein E7 (residues 44-93). In words: small molecules binding HPV E7 44-93 – biochemical, small-molecule microarray, residues 44-93, 635 nm fluorescence, primary screen (AID 1108).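 Note: E7 fragment applied at 1 µg/mL in TBST for 1 h at 4 C; score combines spot fluorescence with its signal to noise ratio.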 As to conditions: fluorescence 635 nm, higher = more signal.
Test [2] is described as follows: hepatitis C replication reporter changes, two-sided – Huh7 cells, luciferase reporter, HCV replication inhibitor project, primary screen (AID 1109).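 Note: huh7 hepatoma cells harbouring a luciferase neomycin HCV replicon reporter; luciferase luminescence as measure of HCV replicon replication; test concentration not given here.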 As to conditions: Huh7 HCV replicon luciferase reporter, 48 h; higher = more signal.
The target in test [3] is Left-right determination factor 2 (Homo sapiens) (UniProt O00292). Put plainly: small molecules binding LEFTY2 protein – biochemical, small-molecule microarray, 635 nm fluorescence scan, primary screen (AID 1110). As to conditions: higher = more signal.
For test [4], the target named is Calmodulin-1 (Homo sapiens) (UniProt P0DP23). In words: small molecules binding calmodulin-1 with EGTA – biochemical, small-molecule microarray, Cy5-labelled CALM1, profiling panel (AID 1111).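 Note: labelled calmodulin applied in Tris saline Tween buffer holding calcium plus EGTA and DTT.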 As to conditions: Cy5-CALM1 binding fluorescence, higher = more signal.
For test [5] the target is unchanged. Put plainly: small molecules binding Ca-loaded calmodulin-1 – biochemical, small-molecule microarray, Cy5-labelled CALM1, plus calcium, artefact control for SMM control-protein annotation, profiling panel (AID 1112).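 Note: score merges spot fluorescence with signal to noise from triplicate slides.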 As to conditions: Cy5-CALM1 binding fluorescence, higher = more signal.
Test [6] in a line: probe aWnt5a binding to arrayed compounds – biochemical, biotinylated probe, 635/667 nm fluorescence, primary screen (AID 1113).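 Note: score merges 667 nm fluorescence intensity with signal-to-noise per printed feature.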 As to conditions: small-molecule microarray, higher = more signal.
Test [7] can be described thus: probe aShh binding to arrayed compounds – biochemical, biotinylated probe, 635/667 nm fluorescence, primary screen (AID 1114).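 Note: probe is biotin-labelled aShh protein from a stem cell growth factor screen; measures binding of labelled protein to compounds printed on the slide; score merges feature fluorescence at 667 nm with signal-to-noise.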 As to conditions: small-molecule microarray, higher = more signal.
A short description of test [8]: probe aNog binding to arrayed compounds – biochemical, biotinylated probe, 635/667 nm fluorescence, primary screen (AID 1115).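 Note: probe is biotinylated aNog protein used at 0.15 µg/mL for 1 h at 4 C; z-score combines 667 nm fluorescence of each spot with its signal to noise.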 As to conditions: small-molecule microarray, higher = more signal.
The target in test [9] is Torsin-1A-interacting protein 1 (Homo sapiens) (UniProt Q5JTV8). Put plainly: compound microarray binding of lysate hLAP1 – cell lysate, small-molecule microarray, COS7 lysate, 635/667 nm fluorescence, primary screen (AID 1116). As to conditions: 635 nm fluorescence, higher = more signal.
The target of test [10] is Alpha-bungarotoxin (Bungarus multicinctus) (UniProt P60615). In words: compounds binding labelled alpha-BTX control protein – biochemical, small-molecule microarray, Alexa647 label, 635/667 nm fluorescence, artefact control for SMM control protein annotation, profiling panel (AID 1117). As to conditions: alpha-BTX-A647 binding fluorescence, higher = more signal.
Alpha-bungarotoxin (Bungarus multicinctus), sequence (P60615 whole entry, looked up): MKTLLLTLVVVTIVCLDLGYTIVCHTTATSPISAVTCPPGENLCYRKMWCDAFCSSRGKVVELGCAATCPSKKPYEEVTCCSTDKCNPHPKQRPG

Torsin-1A-interacting protein 1 (Homo sapiens), sequence (Q5JTV8 whole entry, looked up): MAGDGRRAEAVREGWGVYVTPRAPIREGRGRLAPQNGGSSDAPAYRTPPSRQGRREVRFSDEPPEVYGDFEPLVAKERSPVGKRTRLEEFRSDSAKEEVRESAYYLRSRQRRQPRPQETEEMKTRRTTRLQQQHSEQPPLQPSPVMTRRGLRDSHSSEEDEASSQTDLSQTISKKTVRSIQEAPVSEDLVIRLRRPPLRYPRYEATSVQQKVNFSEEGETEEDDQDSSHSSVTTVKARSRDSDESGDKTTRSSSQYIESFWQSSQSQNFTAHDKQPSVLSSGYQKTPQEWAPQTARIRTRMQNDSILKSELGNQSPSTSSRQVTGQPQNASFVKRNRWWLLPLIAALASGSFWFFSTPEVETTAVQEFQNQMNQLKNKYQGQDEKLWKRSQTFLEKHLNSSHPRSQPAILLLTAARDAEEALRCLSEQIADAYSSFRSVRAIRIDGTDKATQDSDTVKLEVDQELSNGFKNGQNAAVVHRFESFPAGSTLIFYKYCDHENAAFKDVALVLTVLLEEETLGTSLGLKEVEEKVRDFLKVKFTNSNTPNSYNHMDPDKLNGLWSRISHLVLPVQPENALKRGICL
Left-right determination factor 2 (Homo sapiens), sequence (O00292 whole entry, looked up): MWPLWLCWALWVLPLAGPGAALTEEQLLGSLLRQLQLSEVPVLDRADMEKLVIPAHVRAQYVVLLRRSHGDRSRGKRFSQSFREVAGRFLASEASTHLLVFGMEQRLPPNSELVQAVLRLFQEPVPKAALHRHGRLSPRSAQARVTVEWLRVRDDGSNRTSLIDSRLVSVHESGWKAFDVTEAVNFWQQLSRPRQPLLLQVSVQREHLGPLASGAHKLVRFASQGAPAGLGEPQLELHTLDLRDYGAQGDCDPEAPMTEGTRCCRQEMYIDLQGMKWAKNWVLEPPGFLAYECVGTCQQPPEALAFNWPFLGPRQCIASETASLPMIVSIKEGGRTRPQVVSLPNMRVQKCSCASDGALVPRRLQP

Take `COc1ccc([Si](C)(C)[C@H]2[C@H](CCO)O[C@@]3(C(=O)N(Cc4ccc(N(C=O)c5ccccc5)cc4)c4ccccc43)[C@@H]2C)cc1`: the composite z-score is -0.2 in [1]; -0.677 in [3]; 0.625 in [4]; 1.01 in test [5]; -0.124 in test [6]; -0.0553 in test [7]. Besides, the composite z-score was -0.14 in [8], 0.34 in test [9] and 0.158 in test [10]. Besides, the z-score in test [2] was -4.65.

In the case of `O=C1C2C=CC(C(O)c3cccc4ccccc34)N(Nc3ccccc3F)C2C(=O)N1c1ccccc1` (stereo not given), the composite z-score worked out at 1.45 in test [1]; 0.264 in test [3]; 1.84 in test [4]; 0.895 in test [5]; 0.0554 in test [6]; 0.14 in [7]. The composite z-score in [8] was found to be 0.737; in test [9], 1.4; in [10] it was 2.15. The molecule further showed a z-score in test [2] of -0.69.

As for `COC(=O)[C@@]1(Cc2ccccc2)N=C(c2ccc(OCCCO)cc2)O[C@H]1c1ccccc1`, the composite z-score is 0.968 in test [1]; -1.06 in [3]; 0.288 in test [4]; -0.0316 in test [5]; -0.0647 in [6]; 0.261 in [7]. Also, the composite z-score amounted to 1.14 in [8], 2.32 in [9] and 1.93 in test [10]. Further, the z-score in test [2] is -1.98.

Consider `O[C@@H](Cc1ccccc1)[C@H]1C2C=CCCC=C2CN1Cc1cccc(Cl)c1` (stereo not given in full), for which the composite z-score in test [1] was 1.1; in test [3], 0.702; in test [4], 0.0101; in test [5], -0.2; in [6] it was -0.0721; in test [7] it was -0.138. Further, the composite z-score was determined as 0.277 in test [8], 0.761 in [9] and 1.36 in test [10]. The z-score in test [2] was -1.42.

As to `CC1(C)C2C=C(C(O)C3C=CC4C(=O)NC(=O)C4N3Nc3ccc(Cl)cc3Cl)C[C@@H]1C2` (stereo not given in full), the composite z-score in test [1] is 0.772; in test [3], -0.0061; in [4], 2.35; in test [5] it was 1.01; in test [6] it was -0.006; in test [7] it was 0.275. For the same molecule, the values for the composite z-score in [8], in test [9] and in [10] were 0.503, 1.27 and 1.31, respectively. For the same molecule, in test [2], the z-score was -1.45.

Turning to `O=C1OCCC/C=C\[C@H]2OC34C=CCN(Cc5ccccc5)C(=O)[C@H]3N(CCCO)C(=O)[C@@H]4C12` (stereo not given in full), the composite z-score is 0.0636 in test [1]; -2.09 in [3]; -0.537 in test [4]; 0.464 in test [5]; -0.178 in test [6]; -0.16 in [7]. Besides, the results for the composite z-score in test [8], in [9] and in test [10] were -0.244, 1.82 and -0.972, respectively. In addition, the z-score in test [2] is -0.779.

With `C=CCNC(=O)[C@@H]1[C@H]2C(=O)O[C@H](c3ccccc3)[C@H](c3ccccc3)N2[C@H](c2ccccc2OCCO)[C@@]12C(=O)N(C(=O)OCCOC)c1ccccc12`, the composite z-score in test [1] was 1.43; in test [3], 0.877; in [4] it was 0.926; in test [5] it was -0.464; in [6] it was 0.132; in test [7] it was 0.126. Besides, the composite z-score in test [8] is -0.331; in [9], 0.784; in test [10], 1.25. Also, in [2], the z-score was -2.64.

Regarding `O=C(NCCN1CCOCC1)C1N=C(c2ccc(OCCCO)cc2)N(c2ccccc2)O1` (stereo not given), the composite z-score in test [1] was 0.694; in [3], 1.08; in test [4], 0.745; in test [5], -0.177; in [6] it was 0.139; in test [7], -0.0457. Further, the composite z-score in [8] was found to be 0.05; in test [9], 1.68; in [10] it was 1.55. In [2], this molecule returned a z-score of 0.289.

Turning to `CN(C)CCCCCCNC(=O)[C@H]1C[C@H]2C(=O)N3CCC[C@H]3C(=O)N2[C@H]1c1ccc(O)cc1`, the composite z-score in test [1] was 1.12; in [3], 1.44; in test [4], -1.17; in test [5] it was -2.33; in [6], -0.0598; in test [7], 0.178. The composite z-score in [8] is 0.0459; in [9], 1.29; in test [10], 0.73. In test [2], this molecule registered a z-score of 1.42.

As to `COc1cc2c(cc1OC)CN(C(=O)[C@H]1[C@@H]3C(=O)O[C@@H](c4ccccc4)[C@@H](c4ccccc4)N3[C@@H](c3ccc(O)cc3)[C@]13C(=O)Nc1ccccc13)CC2`, the composite z-score was 1.46 in test [1]; 0.0835 in test [3]; 0.92 in [4]; 0.427 in test [5]; -0.166 in [6]; -0.0289 in test [7]. The composite z-score worked out at 0.386 in test [8], 1.01 in test [9] and 1.43 in test [10]. In addition, the z-score in test [2] was -2.54.

As for `NC(=O)NCC#Cc1ccc2c(c1)[C@]1(C(=O)N2)[C@H](c2ccc(O)cc2)N2[C@H](c3ccccc3)[C@H](c3ccccc3)OC(=O)[C@H]2[C@@H]1C(=O)O`, the composite z-score in test [1] was -0.0303; in test [3], -1.09; in test [4], 0.342; in [5], 0.521; in test [6], -0.185; in test [7] it was -0.42. For the same molecule, the composite z-score in [8] was -0.0683; in test [9], -0.354; in [10] it was -0.27. Moreover, the z-score in test [2] is -0.708.

As to `CCCC[C@H]1OB(O)C[C@H]2C1=C(COC)C[C@H]1C(=O)N(C)C(=O)[C@H]12`, the composite z-score in test [1] was 0.343; in [3], 0.358; in test [4] it was 0.223; in test [5], -0.596; in test [6] it was -0.152; in [7], -0.0626. The composite z-score in test [8] is -0.0496; in test [9], -0.321; in test [10], 1.16. For the same molecule, the z-score in [2] is -0.918.

For `COc1cc2c(cc1O)C(C1CC1)N(Cc1sc3ccccc3c1Cl)CC2` (stereo not given), the composite z-score in test [1] was 1.39; in test [3], -0.423; in test [4] it was 0.131; in [5], 0.469; in test [6] it was -0.0977; in test [7], 0.0062. Moreover, the results for the composite z-score in [8], in test [9] and in test [10] were 0.173, 1.26 and 0.281, respectively. The molecule further showed a z-score in test [2] of -2.87.
